A selection: hits, their analogues and other compounds. The true share with any hit is near 11%.
G9a inh = G9a (human) methyltransferase inhibition; Q96KQ7; G9a H3K9 monomethylation, AlphaScreen, 2 h; Potency, µM (highest dose often 102 µM), for the others: at the top dose activity, negative = inhibition, usual class: inhibitors; hit rate 8.8% among 350,000; AID 504332; further: on the % scale 0 is the no-effect control and ±100 the full control effect; nearly all actives have a fitted effect of over 75% in size
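Readings reflect AlphaScreen signal from monomethyl-H3K9 antibody detection. HMT at 20 nM; substrate b-H3K9 500 nM; cofactor SAM 20 uM; 2 h RT reaction; compounds tested as titrations in qHTS with 15 min preincubation.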
JMJD2A Tudor = blocks the human JMJD2A Tudor domain. O75164. AlphaScreen JMJD2A-Tudor / H3K4me3 peptide binding. Potency, µM (top dose mostly 114 µM), inactives show at the highest dose activity change, negative = inhibition, usual class: inhibitors. hit rate 4.4% among 390,000. AID 504339; further: on the % scale 0 is the no-effect control and ±100 the full control effect; nearly all actives have a fitted effect of over 50% in size
L3MBTL1 block = L3MBTL1 (human) inhibition; Q9Y468; AlphaScreen L3MBTL1–H3K9me1 peptide binding; Potency, µM (series often up to 57.1 µM), inactives show at the highest dose activity, negative = inhibition, usual class: inhibitors; hit rate 0.66% among 230,000; AID 485360; further: on the % scale 0 is the no-effect control and ±100 the full control effect; nearly all actives have a fitted effect of over 60% in size
Target sequence (Q9Y468 whole entry, looked up): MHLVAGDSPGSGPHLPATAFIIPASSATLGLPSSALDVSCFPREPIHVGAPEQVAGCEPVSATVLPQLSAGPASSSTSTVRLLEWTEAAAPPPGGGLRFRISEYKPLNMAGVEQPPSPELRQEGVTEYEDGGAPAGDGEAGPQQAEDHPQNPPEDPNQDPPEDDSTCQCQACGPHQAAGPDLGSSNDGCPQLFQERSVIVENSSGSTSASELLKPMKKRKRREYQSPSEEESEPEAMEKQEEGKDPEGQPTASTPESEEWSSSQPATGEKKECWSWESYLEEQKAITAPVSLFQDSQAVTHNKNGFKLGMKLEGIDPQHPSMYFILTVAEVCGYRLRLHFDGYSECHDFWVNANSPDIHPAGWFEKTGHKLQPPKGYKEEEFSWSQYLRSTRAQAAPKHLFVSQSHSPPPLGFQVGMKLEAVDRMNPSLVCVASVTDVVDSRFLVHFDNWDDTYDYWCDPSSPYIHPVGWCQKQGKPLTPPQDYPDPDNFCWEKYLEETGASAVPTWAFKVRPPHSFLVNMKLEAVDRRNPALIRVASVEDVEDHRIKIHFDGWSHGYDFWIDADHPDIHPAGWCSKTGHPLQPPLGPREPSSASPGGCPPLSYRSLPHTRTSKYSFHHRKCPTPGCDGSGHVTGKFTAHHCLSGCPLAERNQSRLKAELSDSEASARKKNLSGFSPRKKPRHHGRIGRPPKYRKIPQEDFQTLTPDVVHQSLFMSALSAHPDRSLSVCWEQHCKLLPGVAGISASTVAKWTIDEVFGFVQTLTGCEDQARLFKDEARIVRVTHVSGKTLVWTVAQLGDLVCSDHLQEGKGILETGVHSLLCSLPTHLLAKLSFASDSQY
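L3MBTL1 (50 nM) pre-complexed 30 min with biotinylated H3(1-15)K9me1 peptide (75 nM), then compounds added for 30 min at room temperature; AlphaScreen streptavidin donor/nickel chelate acceptor beads (10 ug/mL final) read after 30 min dark incubation.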
HP1b binding inh = blocks HP1-beta chromodomain binding to methylated histone tails. AlphaScreen HP1-beta / biotin-H3K9me3 peptide binding. hit rate 0.56% among 390,000. P83916. Potency, µM (highest dose often 114 µM), for the others: top-dose activity change, negative = inhibition, usual class: inhibitors; further: nearly all actives have a fitted effect of over 70% in size
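HP1-beta protein (50 nM final) preincubated 30 min at room temperature with biotinylated H3(1-18)K9me3 peptide (50 nM) in PBS pH 7.4, 0.01% Tween-20, then compound added for 30 min. AlphaScreen streptavidin donor/nickel chelate acceptor beads (10 ug/mL final), 30 min dark, luminescence read.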
BAZ2B inh = blocks human BAZ2B. Q9UIF8. AlphaScreen BAZ2B-H3K14Ac peptide displacement. Potency, µM (doses to about 114 µM), inactives show at the top dose activity change, negative = inhibition, actives largely listed as inhibitors. hit rate 4.4% among 360,000; further: on the % scale 0 is the no-effect control and ±100 the full control effect; nearly all actives have a fitted effect of over 60% in size
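Multi-concentration screen (max 110 uM) measuring displacement of acetylated histone H3 peptide from BAZ2B by AlphaScreen, using 50 nM protein, 50 nM peptide and 10 ug/mL streptavidin donor plus Ni-chelate acceptor beads.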
Active calls of the source: *; ? = inconclusive; nt = not tested or not shown; [ ] = dose if it differs, or a comment. The call rests on the fitted dose curve; in most records, active means well fitted inhibition curve with a large enough effect; inconclusive means small, poorly fitted or top-dose-only effect; inactive means no such curve, though single readings can be large or run the other way. Potency means the concentration at half of the fitted maximal effect.

SMILES	G9a inh	JMJD2A Tudor	L3MBTL1 block	HP1b binding inh	BAZ2B inh
CC1CCN(S(=O)(=O)c2ccc3c(c2)c(=O)c(C(=O)NCc2ccco2)cn3C)CC1	79µM*	-22%	-17%	5%	-13%
CC12C=CC(=O)C=C1[C@@H](F)CC1C2C(O)CC2(C)C1CC[C@]2(O)C(=O)CO (some centres undefined)	15%[59 µM]	nt	nt	nt	nt
CCOC(=O)C1=C(C)N=c2s/c(=C\c3ccc(O)c([N+](=O)[O-])c3)c(=O)n2C1c1ccccc1OC (centres undefined)	14µM*	10µM*	-9%	?	8.9µM*
CCOC(=O)NC1(NCC(C)C)Oc2ccccc2O1	0.89µM*	?	nt	-14%	0%
COc1ccc(-c2ccc(SCC(=O)N3CCCC3)nn2)cc1OC	?	-1%	-4%	25%	4%
Cc1ccc(NS(=O)(=O)c2cc3c(cc2-c2cn[nH]c2)NC(=O)CO3)cc1C	nt	-26%	nt	nt	nt
CCN(CC(=O)NCc1cccs1)C(=O)c1cccc(S(=O)(=O)N2CC(C)OC(C)C2)c1 (centres undefined)	nt	-8%	-4%	23%	nt
O=C(Cn1nnc(-c2cccs2)n1)NCc1ccco1	-4%	-24%	-13%	18%	-3%
Cc1ccc(-c2nn(CC(=O)Nc3cccc(C(F)(F)F)c3)c(=O)c3ccccc23)cc1	5%[59 µM]	-6%	nt	27%	1%
Cc1cccc(/C=C2\CS/C(=C\c3cccc(C)c3)C2=O)c1	?	?	nt	?	50µM*
CCN(CC)c1ccc(S(=O)(=O)N2CCOCC2)cc1NC(=O)CSc1nncs1	35µM*	-3%	-18%	5%	11%
Cc1nnc(NC(=O)c2ccc(S(=O)(=O)N3CCc4ccccc4C3)cc2)o1	-25%	-30%	46%	39%	79µM*
CCN(C(=S)NC(=O)Cc1ccc(OC)cc1)c1ccccc1	nt	-4%	nt	2%	nt
COc1ccc(/C=C2\CCc3ccccc3C2=O)cc1OC	?	-26%	-1%	3%	-32%
Cc1ccc(CNC(=O)CCN2C(=O)C(C)Oc3ccc(C)cc32)cc1 (centres undefined)	10%[59 µM]	-5%	nt	19%	11%
CN(C(=O)CCc1nc(-c2ccccc2F)no1)c1ccc(Cl)cc1	14%[59 µM]	-9%	nt	27%	13%
COc1ccc(Cn2c(CO)cnc2SCc2ccc(C)cc2)cc1	-32%[59 µM]	-32%	nt	8%[57 µM]	?
CCc1cccc(NC(=O)CCn2c(=O)c3cccn3c3cccnc32)c1	-6%[59 µM]	-25%	nt	29%	-4%
CCc1ccc(Nc2n[n+](-c3ccccc3)c(-c3cc(OC)c(OC)cc3Br)s2)cc1	?	79µM*	-3%	-6%	32µM*
O=C(OCC#CCSc1nnc(-c2cc3ccccc3cc2O)o1)c1ccc(F)cc1	nt	-14%	nt	nt	nt
COc1ccc(-c2cc(=O)n(-c3nc4ccccc4[nH]3)[nH]2)cc1	79µM*	?	?	15%	28µM*
O=C(NCCCO)C(=O)NCC(c1ccc2c(c1)OCO2)N1CCOCC1 (centres undefined)	-2%[59 µM]	3%	nt	7%[57 µM]	-2%
COc1cc([N+](=O)[O-])ccc1NC(=O)N1CCC2(CC1)Nc1ccccc1-n1cccc12	?	?	nt	-17%[57 µM]	?
O=[N+]([O-])c1cccc2ccc(/C=C/c3ccc(C(F)(F)F)cc3)nc12	35µM*	?	0%	-20%	-6%
CCCN1CCc2c(sc(NC(=O)c3ccc(S(=O)(=O)N4CCN(C(=O)OCC)CC4)cc3)c2C(N)=O)C1	?	-30%	nt	18%	-20%
SMILES	G9a inh	JMJD2A Tudor	L3MBTL1 block	HP1b binding inh	BAZ2B inh
O=C(CCC(=O)Nc1ccc(F)cc1)N/N=C/c1ccncc1	6%	3.5µM*	nt	4%	nt
CCOC(=O)N1CCC(N2Cc3cccc(C(=O)NCC4CCN(CC(C)C)C4)c3C2=O)CC1 (centres undefined)	50µM*	-15%	nt	11%	9%
Cn1nnnc1SCC1=C(C(=O)O)N2C(=O)C(NC(=O)Cn3nc(C(F)F)cc3C3CC3)C2SC1 (centres undefined)	?	-18%	nt	25%	71µM*
C/C(=N\NC(=S)Nc1cc(S(=O)(=O)N2CCOCC2)ccc1Cl)c1ccc(N2CCOCC2)cc1	32µM*	-28%	-17%	-2%	-21%
Cc1[nH]c2ccccc2c1CCNS(=O)(=O)c1ccc(S(N)(=O)=O)cc1	19%	?	nt	0%	-17%
Cc1ccc(CCNC(=O)CCSCc2ccccc2Cl)cc1	24%[59 µM]	11%	nt	54%	23%
O=C(NCc1ccc2c(c1)OCO2)c1ccc2c(c1)N(Cc1cccc(Cl)c1)C(=O)c1ccccc1S2=O (centres undefined)	4%[59 µM]	-4%	nt	23%	0%
